Test results published in ChEMBL document CHEMBL3988442, “University of Dundee, Small-Polar-MMV Screening Library” (2021).
The campaign covered roughly 38,000 compounds. About 1,200 (3.2%) showed an effect of 50% or more. The median lay at about -58%. The list comes from a sample in which strong results are over-represented; it also holds similar structures and randomly drawn compounds.

system: Plasmodium falciparum; test: Calibr Malaria Delayed Death Assay SOP; assay type: functional, organism-based; set-up: scale not given: in the data most compounds retested in dose-response had high values; conditions: concentration 4.99e-06 (unit not given; other assays of the set use mol/L)

| Structure (SMILES) | Percent Effect |
| --- | --- |
| CN1CCC(CCNC(=O)N2CCN(Cc3ccon3)CC2)CC1 | -51.38% |
| CC1CCC(NS(=O)(=O)CC(=O)NCC2CCC2)CC1 (configuration not stated) | -74.87% |
| Cc1cnc(N(C)Cc2cnc3ccccc3n2)nc1N(C)C | -4.617% |
| COc1ccc(F)cc1CN1CCCC(c2cc(C(N)=O)[nH]n2)C1 (configuration not stated) | -17.41% |
| Cc1ccn(CCC(=O)NCc2ccc(C)o2)n1 | -117.2% |
| Cc1cc(CN2CCC(CNS(=O)(=O)c3ccccc3F)CC2)c(C)o1 | 78.36% |
| Cc1ccc(CN(C)Cc2ncc(C(C)(C)C)o2)o1 | -58.81% |
| CS(=O)(=O)N1CCC2(CCN(Cc3nccs3)CC2)CC1.O=C(O)C(F)(F)F | -92.74% |
| COc1ccc(C[C@H]2CN(C(=O)c3ccncc3)CC[C@@H]2OC)cc1.O=C(O)C(F)(F)F | -34.29% |
| CN(C)C(=O)COCC1CN(C2CCC2)Cc2ncn(C)c21.O=C(O)C(F)(F)F.O=C(O)C(F)(F)F (configuration not stated) | -81.18% |
| CCOc1ccc(C(=O)n2cccn2)cc1 | -77.79% |
| CN(C)C(C)(C)CNCc1cn(C)nc1-c1cccnc1.Cl | -6.426% |
| COc1ccc(C[C@H]2CN(c3nnc(C)s3)CC[C@@H]2OC)cc1.O=C(O)C(F)(F)F | -18.37% |
| Cc1cc(C2CCCN(CC(=O)N3CCCc4ccccc43)C2)n[nH]1 (configuration not stated) | -11.77% |
| Fc1cccc(Cl)c1CNCCCOc1ccccn1 | 9.624% |
| Cn1c(CN2CCOCC2)cc(=O)c(O)c1CN1CCCCC1 | -218.7% |
| COc1cccc(CNc2cc(C)nc(-c3ccncc3)n2)c1OC | 88.78% |
| O=C(NC1CCN(CC2CC2)C1)N1CCC(OC2CCCCC2)CC1 (configuration not stated) | 53.27% |
| COCCO[C@H]1CCN(Cc2ccoc2)[C@H]1Cc1cccnc1 | -10.51% |
| O=C1Nc2ccccc2/C1=C1\CCCCN1 | -131% |
| Cc1cccc(N2CCN(CCS(=O)(=O)c3ccc(Br)cc3)CC2)c1C | -66.5% |
| Cc1ccc(C2(CN(C)Cc3snnc3C)CCNCC2)nc1 | -24.27% |
| CCCNC(=O)c1cccc(CNCc2csc(C(C)(C)C)n2)c1 | 23.22% |

| Structure (SMILES) | Percent Effect |
| --- | --- |
| CC(NCC1(N(C)C)CCOCC1)c1ccc(SC(F)F)cc1 (configuration not stated) | 51.19% |
| Cn1cc(CN2CCC3(CC2)CCN(C(=O)c2cscn2)C3)cn1.O=C(O)C(F)(F)F | -97.69% |
| CCc1ccsc1C(=O)N1CCN(C(=O)CC(F)(F)F)CC1 | -98.82% |
| c1cncc(CN2CCCC3(COCCN(c4cncnc4)C3)C2)c1 (configuration not stated) | -38.46% |
| Cc1nc(C)n(CC2CCCN2Cc2ncc(-c3ccccc3)o2)n1 (configuration not stated) | 26.63% |
| O=c1c2ccccc2nc2n1C(CSc1ccc(Cl)cc1Cl)CN2 (configuration not stated) | -150.5% |
| Cn1cnc(S(=O)(=O)N2C[C@@H]3CC[C@H](C2)N(Cc2ccccn2)C3)c1 | -132.7% |
| Nc1nc(CC(=O)N2CCCC(CCc3cccc(F)c3)C2)cc(=O)[nH]1 (configuration not stated) | -43.06% |
| CC(C)NC1CC2(CCNCC2)c2cc(F)ccc21.Cl.Cl (configuration not stated) | 6.754% |
| COCC1CN(C(=O)Cc2cccs2)Cc2nnn(CC3CC3)c21 (configuration not stated) | -20.67% |
| COc1cccc(C2(C(=O)NC3CCc4nccn4C3)CCCC2)c1 (configuration not stated) | 52% |
| COC1CCCN(C2CCN(c3cccc(-c4csc(C)n4)c3)CC2)C1 (configuration not stated) | -26.41% |
| CC(C)C(N)CNS(=O)(=O)Cc1cccc2cccnc12.Cl (configuration not stated) | 3.917% |
| CCn1nccc1C(=O)NC(Cn1cccn1)C(C)(C)C (configuration not stated) | -34.87% |
| CCCS(=O)(=O)N1CCN(C(C)(C)CO)CC1 | -101.2% |
| Cn1cccc1C(=O)NC(C)(C(N)=O)c1cccc(Cl)c1 (configuration not stated) | -31.46% |
| CC(O)(CCc1ccccc1)CNC(=O)c1cccs1 (configuration not stated) | -19.61% |
| CCC(C)[C@H](N)c1nnc(SCC(=O)Nc2ccc(C)cc2C)o1.Cl (some centres not stated) | -23.34% |
| CC(C)OC[C@H]1CCC[C@]12CN(C(=O)C1CCOCC1)CCO2 | -62.83% |
| CC(=O)Nc1ccc(-n2ccc3nc(N4CCCC4)ncc3c2=O)cc1 | -5.195% |
| CC(C)n1c(=O)c2ccccc2n(CCCN(C)C)c1=O.Cl | 57.86% |
| CCCNC(=O)NC(=O)CNC(C)(C)c1ccc2c(c1)OCO2 | -45.43% |
| CCCc1nnsc1C(=O)NCC(O)c1ccc(SC)cc1 (configuration not stated) | -63.08% |

| Structure (SMILES) | Percent Effect |
| --- | --- |
| CC1=C(CCN2CC[C@@H](N3CCC(O)CC3)[C@H](O)C2)C(C)(C)CCC1 | -51.59% |
| CC(NCC1CCN(CCO)CC1)c1cccc(Cl)c1 (configuration not stated) | 84.07% |
| Cc1cccc(SC2CCN(C(=O)CCNS(C)(=O)=O)CC2)c1 | -80.26% |
| OCc1cccc(CNCc2cccc3c2OCCO3)c1 | 41.91% |
| c1ccc(-c2nc3c(c(NCCCn4cncn4)n2)CCNCC3)nc1 | -4.332% |
| CCN1C(=O)C(C#N)=C(C)/C(=C/C2=Cc3ccccc3OC2)C1=O | -95.4% |
| C[C@]1(O)CN(Cc2ncc[nH]2)CC[C@@H]1Oc1cccc(F)c1 | -12.82% |
| CC1=C(CCN2C[C@H](O)[C@@H](N3CCOCC3)C2)C(C)(C)CCC1 | 77.23% |
| COCCN1CCC(CNC(=O)c2cc(Cl)c[nH]2)CC1 | -1.799% |
| CCn1ccc(-c2cc(C(=O)O)n3ncc(Cl)c3n2)n1 | -63.4% |
| CN1CCCN(c2nccc(-c3c[nH]nc3-c3ccncc3)n2)CC1 | 65.32% |
| c1ccc(-c2cnc(CN3CCn4c(nnc4C4CC4)C3)o2)cc1 | -11.2% |
| CN(C)Cc1nnc2n1CCN(Cc1ccccn1)CC2 | -1.592% |
| CCOc1cc(C(=O)n2cc(C)cn2)cc(OCC)c1OCC | -156.8% |
| COc1ccc(NC(=O)c2ccc(-n3ncc(C#N)c3N)cc2)cn1 | 80.07% |
| O=C1CN(C(=O)c2ccc(F)cc2)CC(O)CN1Cc1cccs1 (configuration not stated) | 88.73% |
| Cc1cc(C)n(C2CN(CC(=O)N(C)Cc3ccco3)C2)n1 | -70.44% |
| CCC(=O)NCC(=O)NCc1cc(Br)ccc1OC(F)F | 4.46% |
| Cc1nccc(NCc2cncc3c2CCN(S(C)(=O)=O)C3)n1.Cl | -112.1% |
| CCN1C[C@@H]2[C@@H](OC)CCN(S(=O)(=O)c3cccnc3)[C@@H]2C1.O=C(O)C(F)(F)F.O=C(O)C(F)(F)F | -23.75% |
| CN(C)CC1CN(Cc2ccc(F)cc2)Cc2nccn2C1.O=C(O)C(F)(F)F.O=C(O)C(F)(F)F (configuration not stated) | 12.77% |
| Cc1cc(N(Cc2ccccn2)C2CC2)n2nc(C(F)(F)F)nc2n1 | -69.19% |
| Cc1nc(C(C)C)sc1C(=O)NCCSc1nccn1C | -107.8% |

| Structure (SMILES) | Percent Effect |
| --- | --- |
| CCCN(C(=O)c1cccnc1)c1nc2c(s1)CCc1c-2cnn1C | 81.54% |
| Cc1ccc(C)c(S(=O)(=O)N2CCN(C)C3(CCC(=O)N(C)CC3)C2)c1 (configuration not stated) | -116.8% |
| CCS(=O)(=O)N1CC[C@@H]2[C@H](CC1)N(Cc1cccnc1)CCS2(=O)=O.O=C(O)C(F)(F)F.O=C(O)C(F)(F)F | -78.89% |
| CCCS(=O)(=O)N1CCOC2(CCCN(Cc3ccccn3)C2)C1.O=C(O)C(F)(F)F (configuration not stated) | -25.77% |
| COc1cccc(CN2CCC3(CC(Nc4ccncn4)C3)C2)c1F (configuration not stated) | -62.87% |
| COc1cc(CNC(C)Cn2cccn2)cc(Cl)c1OC.Cl (configuration not stated) | -39.22% |
| CN1CCCCCC1C(=O)N1CCN(c2ccccc2C#N)CC1 (configuration not stated) | 59.17% |
| COCC1CC2(CCN(Cc3cccc(C#N)c3)CC2)CN1C(C)C.O=C(O)C(F)(F)F.O=C(O)C(F)(F)F (configuration not stated) | 72.4% |
| CC(C)Nc1nc2c(c(NC3CC3)n1)CCN(Cc1nccn1C)CC2.O=C(O)C(F)(F)F | 75.38% |
| CN(Cc1cccnc1)[C@@H]1CN(Cc2nccn2C)[C@@H]2CCCO[C@H]12.O=C(O)C(F)(F)F.O=C(O)C(F)(F)F.O=C(O)C(F)(F)F.O=C(O)C(F)(F)F | -14.02% |
| CN(C)c1ncc(NC(=O)c2ccccc2C(F)(F)F)cn1 | -13.75% |
| Cn1cc(CN2CCCC(CCc3ccc(F)c(F)c3)C2)cn1 (configuration not stated) | 69.99% |
| COc1ccc(CN2C[C@@H](CN(C)C)[C@@H](CO)C2)cc1OC | -68.69% |
| c1ccc(OCCNCc2cccs2)nc1 | -81.56% |
| Cc1nc2ccnn2c(C)c1CCC(=O)N1CCN(CCO)CC1 | -40.17% |
| O=C(CCc1ccccc1)N1CCCCC1Cn1cccn1 (configuration not stated) | -77.88% |
| CN(C)[C@@H]1CCN(c2ncc(F)cn2)[C@H]1Cc1cccnc1.O=C(O)C(F)(F)F.O=C(O)C(F)(F)F | -22.18% |
| CN1CCN(C[C@@H]2CN(C(=O)NCC3CCCCC3)C[C@@H]2CO)CC1 | -32.18% |
| Cc1ccc(C(O)CNC(=O)NCc2c(C)cc(C)[nH]c2=O)cc1 (configuration not stated) | -76.06% |
| CCCn1c(C)c(CC(=O)NCC(N)=O)c2c1CC(C)(C)CC2=O | -28.28% |
| CCN1CCN(c2ccc(F)cc2C(C)NCc2nc(C)no2)CC1 (configuration not stated) | 4.183% |
| Cn1ccnc1C(=O)N[C@@H]1CN(Cc2ccc(F)cc2)[C@@H]2CCCO[C@@H]21.O=C(O)C(F)(F)F | -85.57% |
| CCOC(=O)C1(Cc2ccccc2)CCCN(Cc2nccn2CC)C1 (configuration not stated) | 71.35% |

| Structure (SMILES) | Percent Effect |
| --- | --- |
| COCCN(C/C=C/c1ccccc1)Cc1ccccn1 | 20.8% |
| CCC(O)Cn1cc(C2=CCN(Cc3cc(O)nc(C)n3)CC2)cn1 (configuration not stated) | -28.24% |
| Cc1cccnc1CC(C)Nc1ncc(C)c(N(C)C)n1 (configuration not stated) | 44.79% |
| Cc1nc(CN2CCCC2Cn2cccn2)nc2ccccc12 (configuration not stated) | 55.28% |
| CC(C)n1cnnc1C1CCCN(S(=O)(=O)CC2CCCC2)C1 (configuration not stated) | -66.23% |
| COCCN1CCC2(CC1)CC(N1CCOCC1)c1cc(C)ccc12.O=C(O)C(F)(F)F.O=C(O)C(F)(F)F (configuration not stated) | -78.91% |
| CN1CC[C@H](N(Cc2ccccc2)CC2CC2)C[C@H](O)C1 | 80.63% |
| c1ccc(CN2CCC(NCCc3ccc4c(c3)CCO4)CC2)nc1 | 34.15% |
| COCCN1CCCC1c1cccc2c1OCCO2 (configuration not stated) | -6.29% |
| Cc1ccc(CN2C[C@@H](c3ccccc3)[C@@]3(CCNC3=O)C2)o1 | -6.391% |
| COc1ccc(CNCC2CCN(CCO)CC2)cc1F | 57.05% |
| O=C(CCO)N1CC[C@@H]2CN(C(=O)c3ccco3)CCO[C@@H]2C1 | -32.06% |
| CC(C)(C(=O)NCCC(=O)O)c1cccc(Br)c1 | -14.62% |
| O=C(NC1CC1)C1CNCCN1C(=O)CCOc1ccccc1 (configuration not stated) | -111.6% |
| CNC(=O)[C@@]12CCC3(CCNCC3)[C@@H]1CN(S(C)(=O)=O)C2 | -13.04% |
| Cc1ccc2cccc(S(=O)(=O)N(C)CC3CCN(C)C3)c2n1 (configuration not stated) | 35.25% |
| CCC(=O)NCC(=O)NCC1(c2c(F)cccc2F)CCCC1 | 72.49% |
| CN(C)CC(=O)N1CCc2ncnc(-c3cncnc3)c2CC1.O=C(O)C(F)(F)F | -41.61% |
| CCCN(Cc1ccccn1)Cc1ccccc1OC | -102.5% |
| CC(C)(C)OC(=O)N1CCCc2ccc(NCc3ncc[nH]3)cc21 | 26.46% |
